This note sets out measurements from PubChem BioAssay.

Experiment [1] relates to Human papillomavirus type 1a protein E7 (residues 44-93). The experiment is described as follows: small molecules binding HPV E7 44-93 – biochemical, small-molecule microarray, residues 44-93, 635 nm fluorescence, primary screen (AID 1108).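 Note: E7 fragment applied at 1 µg/mL in TBST for 1 h at 4 C; score combines spot fluorescence with its signal to noise ratio.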 The following applies: fluorescence 635 nm, higher = more signal.
A short description of experiment [2]: hepatitis C replication reporter changes, two-sided – Huh7 cells, luciferase reporter, HCV replication inhibitor project, primary screen (AID 1109).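 Note: huh7 hepatoma cells harbouring a luciferase neomycin HCV replicon reporter; luciferase luminescence as measure of HCV replicon replication; test concentration not given here.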 The following applies: Huh7 HCV replicon luciferase reporter, 48 h; higher = more signal. (In general: Reporter assays use an easily measured gene product as a stand-in for the process of interest.)
Experiment [3] deals with Left-right determination factor 2 (Homo sapiens) (UniProt O00292). Put plainly: small molecules binding LEFTY2 protein – biochemical, small-molecule microarray, 635 nm fluorescence scan, primary screen (AID 1110). The following applies: higher = more signal.
Left-right determination factor 2 (Homo sapiens), sequence (O00292 whole entry, looked up): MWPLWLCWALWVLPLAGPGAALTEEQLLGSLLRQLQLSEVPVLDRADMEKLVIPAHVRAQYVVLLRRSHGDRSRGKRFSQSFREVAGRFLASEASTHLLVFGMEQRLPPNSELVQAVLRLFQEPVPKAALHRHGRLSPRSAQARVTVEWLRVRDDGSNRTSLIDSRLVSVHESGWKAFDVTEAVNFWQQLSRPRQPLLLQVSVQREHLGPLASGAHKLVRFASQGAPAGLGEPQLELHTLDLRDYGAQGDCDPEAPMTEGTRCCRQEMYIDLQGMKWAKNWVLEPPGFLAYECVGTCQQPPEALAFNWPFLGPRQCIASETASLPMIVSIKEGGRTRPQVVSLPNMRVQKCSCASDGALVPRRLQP
The target in experiment [4] is Calmodulin-1 (Homo sapiens) (UniProt P0DP23). The experiment is described as follows: small molecules binding calmodulin-1 with EGTA – biochemical, small-molecule microarray, Cy5-labelled CALM1, profiling panel (AID 1111).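 Note: labelled calmodulin applied in Tris saline Tween buffer holding calcium plus EGTA and DTT.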 The following applies: Cy5-CALM1 binding fluorescence, higher = more signal.
For experiment [5] the target is unchanged. The experiment is described as follows: small molecules binding Ca-loaded calmodulin-1 – biochemical, small-molecule microarray, Cy5-labelled CALM1, plus calcium, artefact control for SMM control-protein annotation, profiling panel (AID 1112).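 Note: score merges spot fluorescence with signal to noise from triplicate slides.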 The following applies: Cy5-CALM1 binding fluorescence, higher = more signal.
A short description of experiment [6]: probe aWnt5a binding to arrayed compounds – biochemical, biotinylated probe, 635/667 nm fluorescence, primary screen (AID 1113).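 Note: score merges 667 nm fluorescence intensity with signal-to-noise per printed feature.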 As to conditions: small-molecule microarray, higher = more signal.
Experiment [7] is described as follows: probe aShh binding to arrayed compounds – biochemical, biotinylated probe, 635/667 nm fluorescence, primary screen (AID 1114).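 Note: probe is biotin-labelled aShh protein from a stem cell growth factor screen; measures binding of labelled protein to compounds printed on the slide; score merges feature fluorescence at 667 nm with signal-to-noise.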 The following applies: small-molecule microarray, higher = more signal.
Experiment [8] in a line: probe aNog binding to arrayed compounds – biochemical, biotinylated probe, 635/667 nm fluorescence, primary screen (AID 1115).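 Note: probe is biotinylated aNog protein used at 0.15 µg/mL for 1 h at 4 C; z-score combines 667 nm fluorescence of each spot with its signal to noise.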 As to conditions: small-molecule microarray, higher = more signal.
For experiment [9], the target named is Torsin-1A-interacting protein 1 (Homo sapiens) (UniProt Q5JTV8). Put plainly: compound microarray binding of lysate hLAP1 – cell lysate, small-molecule microarray, COS7 lysate, 635/667 nm fluorescence, primary screen (AID 1116). As to conditions: 635 nm fluorescence, higher = more signal.
Torsin-1A-interacting protein 1 (Homo sapiens), sequence (Q5JTV8 whole entry, looked up): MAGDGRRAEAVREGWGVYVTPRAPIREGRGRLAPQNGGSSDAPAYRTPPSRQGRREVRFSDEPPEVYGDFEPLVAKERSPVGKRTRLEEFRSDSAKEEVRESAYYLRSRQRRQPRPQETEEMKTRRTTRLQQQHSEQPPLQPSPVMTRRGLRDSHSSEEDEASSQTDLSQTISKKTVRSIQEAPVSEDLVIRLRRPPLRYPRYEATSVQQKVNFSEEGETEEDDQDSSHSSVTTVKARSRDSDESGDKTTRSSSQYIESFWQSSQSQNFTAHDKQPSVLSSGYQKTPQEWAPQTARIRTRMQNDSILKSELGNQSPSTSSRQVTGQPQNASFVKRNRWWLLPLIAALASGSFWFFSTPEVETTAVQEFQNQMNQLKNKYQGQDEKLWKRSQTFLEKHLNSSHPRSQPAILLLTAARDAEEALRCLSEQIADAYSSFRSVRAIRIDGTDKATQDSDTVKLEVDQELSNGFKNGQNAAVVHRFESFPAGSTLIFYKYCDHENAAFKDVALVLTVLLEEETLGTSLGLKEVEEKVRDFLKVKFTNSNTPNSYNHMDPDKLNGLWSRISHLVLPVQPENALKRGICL
For experiment [10], the target named is Alpha-bungarotoxin (Bungarus multicinctus) (UniProt P60615). The experiment is described as follows: compounds binding labelled alpha-BTX control protein – biochemical, small-molecule microarray, Alexa647 label, 635/667 nm fluorescence, artefact control for SMM control protein annotation, profiling panel (AID 1117). As to conditions: alpha-BTX-A647 binding fluorescence, higher = more signal.
Alpha-bungarotoxin (Bungarus multicinctus), sequence (P60615 whole entry, looked up): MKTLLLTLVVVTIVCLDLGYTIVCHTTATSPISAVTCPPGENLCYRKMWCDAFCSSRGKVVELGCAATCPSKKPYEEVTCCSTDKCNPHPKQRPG

The target in the next experiment is Albumin (Bos taurus) (UniProt P02769). The experiment is described as follows: compounds binding labelled BSA control protein – biochemical, small-molecule microarray, Alexa647 label, 635/667 nm fluorescence, artefact control for SMM control protein annotation, profiling panel (AID 1118).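 Note: score merges 667 nm emission intensity and signal-to-noise per printed compound spot.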 As to conditions: BSA-A647 binding, fluorescence 635 nm, higher = more signal.
Albumin (Bos taurus), sequence (P02769 whole entry, looked up): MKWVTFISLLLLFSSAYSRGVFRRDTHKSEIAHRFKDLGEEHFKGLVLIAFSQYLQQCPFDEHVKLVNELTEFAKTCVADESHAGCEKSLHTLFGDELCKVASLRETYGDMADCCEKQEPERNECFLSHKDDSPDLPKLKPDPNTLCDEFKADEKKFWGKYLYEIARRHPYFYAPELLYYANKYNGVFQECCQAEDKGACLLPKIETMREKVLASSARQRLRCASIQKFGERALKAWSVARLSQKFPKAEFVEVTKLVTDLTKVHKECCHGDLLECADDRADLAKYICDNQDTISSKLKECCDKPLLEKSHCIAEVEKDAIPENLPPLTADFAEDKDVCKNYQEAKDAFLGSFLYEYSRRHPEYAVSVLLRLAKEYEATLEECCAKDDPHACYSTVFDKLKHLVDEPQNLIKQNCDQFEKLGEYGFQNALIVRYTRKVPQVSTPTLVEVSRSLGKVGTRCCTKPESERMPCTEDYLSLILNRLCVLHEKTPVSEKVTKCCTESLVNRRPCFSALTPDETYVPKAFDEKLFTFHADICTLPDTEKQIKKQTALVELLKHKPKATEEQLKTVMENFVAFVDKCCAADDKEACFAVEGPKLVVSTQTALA

Experiment [11] in a line: probe aXIP binding to arrayed compounds – biochemical, NeuroSMM set, 635/667 nm fluorescence, primary screen (AID 1119).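 Note: probe is the protein aXip251-270 applied at 1 µg/mL to compound-printed slides; binding of probe to printed compounds measured as 667 nm fluorescence plus signal to noise.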 The following applies: small-molecule microarray, higher = more signal, called active from +8 up or from −8 down.
Experiment [12] is described as follows: probe aNOTCH3 binding on compound microarray – biochemical, small-molecule microarray, 635/667 nm fluorescence, primary screen (AID 1120).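 Note: probe is a biotin-tagged antibody raised against NOTCH3 rather than NOTCH3 protein; score merges spot fluorescence near 667 nm with spot signal to noise.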 As to conditions: higher = more signal.
Experiment [13] can be described thus: probe aNOTCH2 binding on compound microarray – biochemical, small-molecule microarray, 635/667 nm fluorescence, primary screen (AID 1121).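 Note: score merges feature fluorescence read at 667 nm with its signal to noise.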 As to conditions: higher = more signal.
Experiment [14] has as its target Carbonic anhydrase 2 (Homo sapiens) (UniProt P00918). The experiment is described as follows: compounds binding carbonic anhydrase 2 – biochemical, small-molecule microarray, Alexa647-labelled CAII, profiling panel (AID 1122). As to conditions: CAII-A647 binding fluorescence, higher = more signal.
Experiment [15] in a line: COS7 lysate on small-molecule microarray, probe aHis, 635 nm (AID 1123).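 Note: z-score combines 667nm fluorescence intensity with signal-to-noise per printed compound spot.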 As to conditions: COS7 cell lysate, fluorescence, higher = more signal.
The nature of experiment [16]: probe aLAP1 signal on lysate-treated microarray – cell lysate, small-molecule microarray, COS7 lysate, primary screen (AID 1124).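 Note: lysate comes from COS7 cells expressing LAP1 and is applied at 0.3 µg/mL; score merges spot fluorescence near 667 nm with signal-to-noise over triplicate slides.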 The following applies: probe aLAP1, fluorescence, higher = more signal.
In a further experiment the test system is Sam68 (KHDRBS1). The experiment is described as follows: compounds binding KHDRBS1 protein – biochemical, small-molecule microarray, 635 nm fluorescence, primary screen (AID 1125).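 Note: score merges 667 nm channel intensity with signal to noise over triplicate slides.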 As to conditions: higher = more signal.
Experiment [17] has as its system Chordin-like protein 2 (CHRDL2). Put plainly: compounds binding chordin-like 2 – biochemical, small-molecule microarray, 635 nm fluorescence, primary screen (AID 1126).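 Note: printed compound slides probed with Chrdl2 protein at 4 µg/mL for 1 h at 4 C; score merges 667 nm emission intensity with signal to noise over three replicate slides.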 As to conditions: fluorescence 635 nm, higher = more signal.
Experiment [18] concerns the target Concanavalin-A (Canavalia ensiformis) (UniProt P02866). Put plainly: compounds binding concanavalin A lectin – biochemical, small-molecule microarray, Alexa647 label, 635 nm, artefact control for SMM control protein annotation, primary screen (AID 1127).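 Note: z combines 667 nm emission intensity with signal-to-noise across three replicate slides.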 As to conditions: ConA-A647 binding fluorescence, higher = more signal.

SMILES strings stand for the structures. Active and inactive are the calls of the source.

Concanavalin-A (Canavalia ensiformis), sequence (P02866 whole entry, looked up): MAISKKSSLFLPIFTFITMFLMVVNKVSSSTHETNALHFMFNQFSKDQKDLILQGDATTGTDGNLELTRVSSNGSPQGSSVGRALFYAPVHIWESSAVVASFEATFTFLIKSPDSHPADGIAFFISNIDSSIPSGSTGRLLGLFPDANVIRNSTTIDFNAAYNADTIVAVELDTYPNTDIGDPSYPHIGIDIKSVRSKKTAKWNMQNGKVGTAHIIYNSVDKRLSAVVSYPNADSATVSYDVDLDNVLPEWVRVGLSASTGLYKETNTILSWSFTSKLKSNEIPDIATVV

Consider `COc1cccc(C(=O)O[C@H]2CC[C@]3(C)C4=C(CCC3C2(C)C)[C@]2(C)CC[C@H]([C@H](C)CCCC(C)C)[C@@]2(C)CC4)c1` (stereo not given in full), for which the composite z-score in experiment [1] is -0.212; in experiment [3], 0.359; in experiment [4], -0.0348; in [5] it was -0.441; in experiment [6], -0.202; in experiment [7], -0.138. Besides, the composite z-score is -0.0689 in experiment [8]; 0.105 in experiment [9]; 0.3 in experiment [10]; 0.111 with Albumin (Bos taurus); -0.0414 in [12]; -0.132 in [13]. Further, the composite z-score was 0.202 in experiment [14]; 0.279 in [15]; -0.147 in [16]; 0.166 in the experiment on Sam68 (KHDRBS1); 0.585 in [17]; 0.254 in experiment [18]. Further, the z-score in experiment [2] amounted to 0.004. Further, the composite Z-score in experiment [11] was -0.424 (inactive).
As for `COc1ccc(CCNC(=O)[C@@]2(Sc3ccc(C)cc3)CC(=O)N(Cc3ccccc3Cl)[C@@H]2c2ccc(CO)cc2I)cc1`, the composite z-score in [1] was 0.552; in [3] it was -0.736; in [4], -0.252; in experiment [5], -0.0371; in [6] it was -0.184; in experiment [7] it was 0.157. In addition, the composite z-score was 0.384 in [8]; 1.08 in [9]; 0.42 in [10]; 0.331 with Albumin (Bos taurus); -0.177 in [12]; -0.0814 in experiment [13]. For the same compound, the composite z-score was 0.76 in experiment [14]; 1.71 in experiment [15]; 1.18 in [16]; 0.361 in the experiment on Sam68 (KHDRBS1); 0.0024 in experiment [17]; -0.233 in [18]. For the same compound, in experiment [2], the z-score was -1.98. Moreover, the composite Z-score in experiment [11] was -0.0194 (inactive).
On to `C=C(COC)C(=O)CC[C@H](OC(C)=O)c1cccc(OCCO)c1`, for which the composite z-score was -0.76 in experiment [1]; -0.729 in experiment [3]; -0.779 in [4]; -0.773 in [5]; -0.124 in experiment [6]; 0.111 in experiment [7]. In addition, the composite z-score in [8] was -0.0428; in experiment [9], 0.8; in [10] it was 1.24; in the experiment with Albumin (Bos taurus), -0.768; in [12], -0.165; in experiment [13], -0.154. Besides, the composite z-score in experiment [14] was 0.358; in [15] it was 0.451; in experiment [16], 0.775; in the experiment on Sam68 (KHDRBS1), 0.151; in experiment [17] it was -0.298; in experiment [18], -0.935. In experiment [2], this compound returned a z-score of -0.574. In addition, the composite Z-score in experiment [11] is 0.157 (inactive).
As to `O=C1OCC=C[C@H]2OC34C=CCN(c5ccc6ccccc6c5)C(=O)[C@H]3N(CCCO)C(=O)[C@@H]4[C@@H]12` (stereo not given in full), the composite z-score in experiment [1] was -0.522; in [3], -0.842; in experiment [4] it was -0.0892; in [5], 0.172; in experiment [6], -0.124; in [7], -0.15. Further, the composite z-score in experiment [8] is 0.135; in experiment [9], 0.208; in experiment [10], -0.871; in the experiment with Albumin (Bos taurus) it was 0.314; in [12], -0.256; in experiment [13] it was -0.07. In addition, the composite z-score is 0.709 in experiment [14]; -0.559 in experiment [15]; 1.26 in experiment [16]; -1.39 in the experiment on Sam68 (KHDRBS1); -0.824 in experiment [17]; -0.223 in [18]. In addition, the z-score in [2] is -0.805. In experiment [11], the composite Z-score is 0.102 (inactive).
Regarding `COc1ccc([Si](C)(C)[C@@H]2[C@@H](CC(=O)N(CCO)Cc3ccccc3)O[C@]3(C(=O)N(C)c4ccccc43)[C@H]2C)cc1`, the composite z-score in experiment [1] was 0.906; in [3], 0.813; in experiment [4] it was 0.773; in experiment [5], -0.193; in experiment [6] it was -0.0721; in experiment [7], 0.366. Further, the composite z-score in [8] turned out to be 0.422; in experiment [9] it was 0.44; in experiment [10], 0.805; in the experiment with Albumin (Bos taurus) it was 0.751; in experiment [12], 0.0964; in [13], 0.0022. The composite z-score was 0.516 in [14]; 0.855 in [15]; 0.0123 in experiment [16]; 1.31 in the experiment with Sam68 (KHDRBS1); 1.43 in [17]; 1.12 in experiment [18]. This compound also yielded a z-score in [2] of -3.95. Further, the composite Z-score in [11] was 0.26 (inactive).
Turning to `COc1ccc(CCNC(=O)[C@@]2(c3ccc([N+](=O)[O-])cc3)CC(=O)N(CC34CC5CC(CC(C5)C3)C4)[C@@H]2c2ccc(CO)cc2)cc1`, the composite z-score in experiment [1] was 1.42; in experiment [3], 0.614; in experiment [4], 0.581; in experiment [5] it was 0.084; in experiment [6], -0.0202; in experiment [7] it was 0.2. The composite z-score in experiment [8] is -0.0281; in experiment [9], 0.299; in [10] it was 0.155; with Albumin (Bos taurus) it was -0.191; in experiment [12], 0.0494; in experiment [13], -0.0617. Also, the composite z-score in experiment [14] is 0.18; in experiment [15], 1.11; in experiment [16], -0.291; with Sam68 (KHDRBS1) it was 1.09; in experiment [17] it was 0.647; in experiment [18], 1.12. This compound had a z-score in experiment [2] of -3.38. The composite Z-score in experiment [11] is 0.22 (inactive).
